Experimental data from PubChem BioAssay (NCI).
“And” between values parts separate entries of the source, which are not always exact repeats. Equal values may be shown once. Compounds without any hit were thinned out: in the full panel of roughly 79,000, 15% have a hit. More than one record can exist for a structure, and the calls need not agree. The source made the active and inactive calls. Cut-off read from the data, not from the text of the source: active = growth inhibition above about 70%; inactive = the rest.

Legend:
[1] = NCI Yeast Anticancer Drug Screen. Data for the wt1 strain (AID 149);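 note: 0% = growth of vehicle-treated wt1 cultures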; details: S. cerevisiae wt1 strain (SPY 50644) growth inhibition, stronger effect = higher value
Outline: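 Yeast wt1 strain exposed to compounds; growth inhibition measured relative to vehicle-treated controls.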

[2] = NCI Yeast Anticancer Drug Screen. Data for the rad50EPP+ strain (AID 151);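 note: 0% = growth of vehicle-treated control cultures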; details: S. cerevisiae rad50 mutant strain, stronger effect = higher value
Outline: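 Exposing the rad50EPP+ strain to each compound, growth was compared with vehicle-only cultures to give inhibition.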

[3] = NCI Yeast Anticancer Drug Screen. Data for the mgt1 strain (AID 153); details: S. cerevisiae mgt1 mutant growth inhibition, stronger effect = higher value
Outline: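 Genetically defined yeast (mgt1) treated with compound; inhibition of growth expressed against vehicle-treated controls.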

[4] = NCI Yeast Anticancer Drug Screen. Data for the rad50 strain (AID 155);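 note: 0% = growth of vehicle-only cultures of the same strain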; details: S. cerevisiae rad50 strain growth inhibition, stronger effect = higher value
Outline: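 Yeast carrying a defined DNA repair defect were exposed to test compounds, and growth was compared with vehicle-treated controls to give percent inhibition.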

[5] = NCI Yeast Anticancer Drug Screen. Data for the mec2-1 strain (AID 157); details: S. cerevisiae mec2-1 strain, stronger effect = higher value
Outline: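 Readout is yeast growth inhibition, normalised to vehicle-treated controls, in the mec2-1 strain exposed to compound.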

[6] = NCI Yeast Anticancer Drug Screen. Data for the rad14 strain (AID 159);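 note: 0% = growth of vehicle-treated control cultures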; details: S. cerevisiae rad14 strain growth inhibition, stronger effect = higher value
Outline: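 Yeast cells carrying a defined DNA-repair defect were exposed to compounds, and growth inhibition was calculated relative to vehicle-treated control cultures.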

[7] = NCI Yeast Anticancer Drug Screen. Data for the sgs1 mgt1 strain (AID 161);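 note: 0% = growth of cultures given vehicle only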; details: S. cerevisiae sgs1 mgt1 strain, stronger effect = higher value
Outline: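 Yeast cells carrying a defined DNA-repair defect were exposed to test compounds. Growth inhibition was measured relative to vehicle-treated controls.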

[8] = NCI Yeast Anticancer Drug Screen. Data for the CLN2oe strain (AID 163);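 note: 0% = growth of vehicle-only control cultures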; details: S. cerevisiae CLN2oe strain, stronger effect = higher value
Outline: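 Values reflect how much compound exposure reduced yeast growth, referenced to vehicle-exposed cells. Assay organism is a strain with a defined genetic change affecting cell-cycle control.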

[9] = NCI Yeast Anticancer Drug Screen. Data for the cln2 rad14 strain (AID 165);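 note: 0% = growth equal to vehicle treated cultures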; details: S. cerevisiae cln2 rad14 strain, stronger effect = higher value
Outline: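 Relative to vehicle controls, growth inhibition of compound-treated cln2 rad14 yeast was recorded.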

[10] = NCI Yeast Anticancer Drug Screen. Data for the bub3 strain (AID 167); details: S. cerevisiae bub3 mutant strain, stronger effect = higher value
Outline: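 Compounds were applied to a genetically altered yeast strain carrying a cell-cycle control defect. Growth inhibition was scored against vehicle-treated controls.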

[11] = NCI Yeast Anticancer Drug Screen. Data for the sgs1 strain (AID 173);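 note: 0% = growth of vehicle-only control cultures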; details: S. cerevisiae sgs1 mutant, stronger effect = higher value
Outline: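 Treat defined-mutant yeast with compound; measure growth; calculate inhibition relative to vehicle-treated cells.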

[12] = NCI Yeast Anticancer Drug Screen. Data for the mlh1 rad18 strain (AID 175); details: S. cerevisiae mlh1 rad18 strain growth inhibition, stronger effect = higher value
Outline: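 Test agents were incubated with a yeast strain of defined genotype (DNA damage repair defect). Inhibition of growth was derived by comparison with vehicle-exposed cultures.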

[13] = NCI Yeast Anticancer Drug Screen. Data for the rad18 strain (AID 177); details: S. cerevisiae rad18 mutant growth inhibition, stronger effect = higher value
Outline: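 A genetically defined yeast mutant impaired in DNA damage repair was treated with test compounds, then its growth was measured against cultures receiving vehicle alone.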

[14] = NCI Yeast Anticancer Drug Screen. Data for the wt2 strain (AID 169);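 note: 0% = growth of vehicle-treated yeast cultures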; details: S. cerevisiae wt2 strain growth inhibition, stronger effect = higher value
Outline: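 Values express reduction in yeast growth under compound treatment, referenced to vehicle-treated cells.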

[15] = at 5.0 µM (retest, dose inferred, filed as 0.5)
[16] = at 50.0 µM (retest, dose inferred, filed as 5.0)

Measured: growth inhibition

Oc1cccc2nc3ccccc3nc12
inactive: [1]; at 1.2 µM -55% | [1]; at 3.7 µM -46% | [1]; at 11.0 µM -30% | [1]; at 33.0 µM 1% | [2]; at 1.2 µM -47% | [2]; at 3.7 µM -31% | [2]; at 11.0 µM 6% | [2]; at 33.0 µM 63% | [3]; at 1.2 µM -22% | [3]; at 3.7 µM -14% | [3]; at 11.0 µM 6% | [3]; at 33.0 µM 20% | [4]; at 1.2 µM -4% | [4]; at 3.7 µM -8% | [4]; [15] -14% | [4]; at 11.0 µM 5% | [4]; at 33.0 µM 54% | [4]; at 50.0 µM 65.4% | [5]; at 1.2 µM -48% | [5]; at 3.7 µM -44% | [5]; [15] 9% | [5]; at 11.0 µM -33% | [5]; at 33.0 µM 24% | [5]; [16] 47% | [5]; at 50.0 µM 68.5% | [6]; at 1.2 µM -31% | [6]; at 3.7 µM -32% | [6]; at 11.0 µM -27% | [6]; at 33.0 µM 19% | [7]; [15] -4% | [7]; [16] 29% | [7]; at 50.0 µM 21% | [8]; at 1.2 µM -27% | [8]; at 3.7 µM -14% | [8]; at 11.0 µM -22% | [8]; at 33.0 µM 6% | [9]; [15] 1% | [9]; [16] 13% | [9]; at 50.0 µM 35.4% | [10]; at 1.2 µM -31% | [10]; at 3.7 µM -28% | [10]; [15] -3% | [10]; at 11.0 µM -16% | [10]; at 33.0 µM -4% | [10]; [16] 35% | [10]; at 50.0 µM 47.2% | [11]; at 1.2 µM -43% | [11]; at 3.7 µM -44% | [11]; at 11.0 µM -41% | [11]; at 33.0 µM -18% | [12]; [15] -41% | [12]; [16] 58% | [12]; at 50.0 µM 64.5% | [13]; at 1.2 µM -29% | [13]; at 3.7 µM -26% | [13]; at 11.0 µM -14% | [13]; at 33.0 µM 27%
active: [1]; at 100.0 µM 88% | [2]; at 100.0 µM 96% | [3]; at 100.0 µM 91% | [4]; [16] 73% | [4]; at 100.0 µM 95% | [5]; at 100.0 µM 94% | [6]; at 100.0 µM 92% | [8]; at 100.0 µM 93% | [10]; at 100.0 µM 94% | [11]; at 100.0 µM 86% | [13]; at 100.0 µM 93%

BrCC[N+]12CC[N+](CCBr)(CC1)C2
inactive: [1]; at 1.2 µM 1% | [1]; at 3.7 µM 6% | [1]; at 11.0 µM 14% | [2]; at 1.2 µM 9% | [2]; at 3.7 µM 14% | [2]; at 11.0 µM 12% | [3]; at 1.2 µM 12% | [3]; at 3.7 µM -2% | [3]; at 11.0 µM 42% | [4]; at 1.2 µM 14% | [4]; at 3.7 µM 20% | [4]; [15] 40% and 27% | [4]; at 11.0 µM 55% | [5]; at 1.2 µM -4% | [5]; at 3.7 µM 5% | [5]; [15] 43% and 1% | [5]; at 11.0 µM 29% | [6]; at 1.2 µM -13% | [6]; at 3.7 µM -16% | [6]; at 11.0 µM 56% | [7]; [15] 46% and -15% | [8]; at 1.2 µM 1% | [8]; at 3.7 µM -9% | [8]; at 11.0 µM 2% | [9]; [15] 35% and 23% | [10]; at 1.2 µM -5% | [10]; at 3.7 µM -1% | [10]; [15] 34% and -12% | [10]; at 11.0 µM 36% | [14]; at 1.2 µM -33% | [14]; at 3.7 µM -18% | [14]; at 11.0 µM 4% | [11]; at 1.2 µM -17% | [11]; at 3.7 µM 15% | [11]; at 11.0 µM 5% | [13]; at 1.2 µM 10% | [13]; at 3.7 µM 25% | [13]; at 11.0 µM 53%
92% (active) and 65% (inactive): [9]; [16]
active: [1]; at 33.0 µM 82% | [1]; at 100.0 µM 94% | [2]; at 33.0 µM 81% | [2]; at 100.0 µM 92% | [3]; at 33.0 µM 88% | [3]; at 100.0 µM 96% | [4]; at 33.0 µM 87% | [4]; [16] 94% and 89% | [4]; at 50.0 µM 86.7% and 86.5% | [4]; at 100.0 µM 93% | [5]; at 33.0 µM 87% | [5]; [16] 98% and 94% | [5]; at 50.0 µM 92.2% and 89.9% | [5]; at 100.0 µM 95% | [6]; at 33.0 µM 93% | [6]; at 100.0 µM 94% | [7]; [16] 90% and 93% | [7]; at 50.0 µM 89.2% | [8]; at 33.0 µM 78% | [8]; at 100.0 µM 89% | [9]; at 50.0 µM 84.9% and 85.5% | [10]; at 33.0 µM 89% | [10]; [16] 92% and 95% | [10]; at 50.0 µM 86.7% and 87% | [10]; at 100.0 µM 95% | [14]; at 33.0 µM 86% | [14]; at 100.0 µM 95% | [11]; at 33.0 µM 77% | [11]; at 100.0 µM 89% | [13]; at 33.0 µM 89% | [13]; at 100.0 µM 95%
